Rows were chosen to be rich in hits. Some 9.2% of all compounds tested hit in one or more screens of this group.
HTT ATP protect – protects HTT-Q103 PC12 cells, measured by ATP. PC12 HTT-Q103 induced, cytoprotection, ATP luminescence, 40 h. Potency, µM (highest dose often 56.4 µM), hits mostly activators. 230,000 tested, 0.14% active. AID 1471; active = well fitted curve in the direction sought with a large enough effect; inconclusive = small, poorly fitted or top-dose-only effect, or another doubt; inactive = no such curve, though single readings can be large; an effect the other way counts as inactive or inconclusive; also: nearly all actives have a fitted effect of over 45% in size
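Quantitative HTS on tebufenozide-induced (100 nM) PC12 cells expressing HTTQ103 exon 1–GFP; compounds tested as a concentration series; survival measured via cellular ATP.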
HPGD block – HPGD (human) dehydrogenase inhibition | AID 894 | 150,000 tested, 4.3% active | purified HPGD, NADH fluorescence kinetic, PGE2 substrate | P15428 | Potency, µM, usual class: inhibitors
Target sequence (P15428 whole entry, looked up): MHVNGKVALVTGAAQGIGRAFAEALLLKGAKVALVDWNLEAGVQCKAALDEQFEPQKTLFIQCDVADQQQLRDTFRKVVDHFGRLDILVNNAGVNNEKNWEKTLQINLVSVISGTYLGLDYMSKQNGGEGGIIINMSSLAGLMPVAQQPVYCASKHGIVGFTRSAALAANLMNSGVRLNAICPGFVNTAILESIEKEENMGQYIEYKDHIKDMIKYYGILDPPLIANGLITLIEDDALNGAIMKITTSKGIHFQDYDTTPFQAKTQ
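20 nM HPGD preincubated 15 min at room temperature with compound in 50 mM Tris-HCl pH 8, 0.01% Tween 20. Started with 1 mM NAD+ and 30 uM prostaglandin E2; NADH fluorescence (360/450 nm) read 5 times over 30-s intervals, last minus first.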
Lamin A splicing – LMNA splicing modulation; HeLa LMNA splicing GFP/RFP minigene ratio, 48 h; Potency, µM (series often up to 46.1 µM), most hits filed as inhibitors; 200,000 tested, 0.01% active; AID 1487; active = well fitted inhibition curve with a large enough effect in the signal ratio, with a control signal flat, not every such curve was filed as active; inconclusive = small, poorly fitted or top-dose-only effect, or effect the other way, or a change in a side signal; the % refers to the signal ratio
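S3 HeLa stable clones carrying a lamin A-EGFP splicing minigene plus DsRed2 were seeded at 600 cells/well in Opti-MEM with 2% FBS, pin-dosed and incubated 48 h at 37°C. Acumen cytometry (488 nm) gave the GFP/RFP total-intensity ratio.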
ALDH1A1 block – ALDH1A1 (human) enzyme inhibition. Potency, µM (titrated, usually from 75.3 µM), actives largely listed as inhibitors. P00352. Purified ALDH1A1, NADH fluorescence, propionaldehyde substrate. 220,000 tested, 7.3% active
Target sequence (P00352 whole entry, looked up): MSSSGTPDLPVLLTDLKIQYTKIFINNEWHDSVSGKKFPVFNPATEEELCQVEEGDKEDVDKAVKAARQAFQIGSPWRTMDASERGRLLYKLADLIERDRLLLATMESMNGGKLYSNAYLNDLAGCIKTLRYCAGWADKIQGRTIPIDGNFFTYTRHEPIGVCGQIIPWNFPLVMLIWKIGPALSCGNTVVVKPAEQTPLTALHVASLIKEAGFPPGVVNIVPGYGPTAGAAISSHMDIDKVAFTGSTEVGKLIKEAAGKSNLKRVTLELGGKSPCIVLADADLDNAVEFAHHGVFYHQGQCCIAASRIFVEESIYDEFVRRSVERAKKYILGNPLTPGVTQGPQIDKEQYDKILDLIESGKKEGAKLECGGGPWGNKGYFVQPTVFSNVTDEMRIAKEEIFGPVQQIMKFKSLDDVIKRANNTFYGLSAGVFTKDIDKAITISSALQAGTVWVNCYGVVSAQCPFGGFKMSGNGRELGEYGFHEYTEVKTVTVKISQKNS
KDM4E inh – inhibitors of human JMJD2E histone demethylase | 230,000 tested, 1.6% active | Potency, µM (doses to about 57.1 µM), most hits filed as inhibitors | JMJD2E catalytic domain, FDH-coupled NADH fluorescence (FDH is formaldehyde dehydrogenase) | B2RXH2; also: nearly all actives have a fitted effect of over 50% in size
HTT aggregate – mutant huntingtin aggregation inhibition; PC12 HttQ103-GFP aggregates, Acumen cytometry, 40 h; Potency, µM (doses to about 46.1 µM), most hits filed as inhibitors; 220,000 tested, 1.1% active; active = well fitted curve in the direction sought with a large enough effect; inconclusive = small, poorly fitted or top-dose-only effect, or another doubt; inactive = no such curve, though single readings can be large; an effect the other way counts as inactive or inconclusive; also: nearly all actives have a fitted effect of over 60% in size
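Using laser scanning cytometry, GFP-positive aggregates were counted after lysis of PC12 cells induced with 100 nM tebufenozide to express HTT exon 1 Q103–GFP. Compounds were tested in titration.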
Numbers stand for hits; . = inactive; ? = inconclusive; / = no result shown; ! = not confirmed by another sample; [ ] = remark or other dose. Unless noted, calls follow the shape of the dose curve; as a rule, active = well fitted inhibition curve with a large enough effect (not every such curve was filed as active); inconclusive = small, poorly fitted or top-dose-only effect, or another doubt; inactive = no such curve, though single readings can be large or run the other way.

SMILES | HTT ATP protect | HPGD block | Lamin A splicing | ALDH1A1 block | KDM4E inh | HTT aggregate
Cc1ccc(-n2nnnc2SCC(=O)N2CC(=O)Nc3ccccc32)cc1 | . | ? | . | 11.2µM | . | .
COC(=O)c1c(NC(=O)c2cccc([N+](=O)[O-])c2)sc(C(N)=O)c1C | ? | / | ? | 7.94µM | . | ?
COC(=O)c1c(Cl)c2n3ccccc3c(C)c(-c3ccccc3)c-2c1C(=O)OC | .[10 µM] | . | . | 12.6µM | ? | .
Cn1c(=O)c([N+](=O)[O-])c(N2CCN(Cc3ccc4c(c3)OCO4)CC2)c2ccccc21 | .[10 µM] | / | / | / | ? | .[9.22 µM]
COc1cc(/C=N/NC(=O)CCC(=O)NCc2ccccc2)cc(OC)c1OC | / | . | ? | . | . | .
C[n+]1cc[nH]c1SCC(=O)c1ccc(Cl)cc1 | .[1.9 µM] | / | / | 18.9µM | . | .[9.22 µM]
COC(=O)c1ccc(C(=O)OC)c(NC(=O)CN2CCN(c3ccccc3OC)CC2)c1 | .[10 µM] | . | . | ? | . | .
CC(C)(C)c1ccc(NC(=S)NCc2cccs2)cc1 | . | . | ? | . | . | ?
COc1ccc(-c2nnc(CSc3nc4ccccc4c(=O)n3CC(C)C)o2)cc1OC | . | . | ? | ? | . | .
O=C(CC1SC2=NCCN2C1=O)Nc1ccccc1 (stereo not given) | . | . | . | . | . | .
Cc1noc(C)c1-c1nccc(N(C)C)n1 | . | / | . | . | / | /
NCCC[C@@H](N)C(=O)O | .[10 µM] | . | / | .[13.5 µM] | / | /
Cc1c(C(=O)NC(C)C)sc2ncn(CC(=O)N3CCC(C)CC3)c(=O)c12 | . | . | . | . | . | .
O=C(NCc1ccco1)c1cc2c(s1)CCCCC2 | .[10 µM] | 15.8µM | . | 28.2µM | ? | .
O[C@H](CNc1ccccn1)c1ccccc1 | .[10 µM] | . | / | .[13.5 µM] | / | /
CC(C)(C)NC(=S)NNC(=O)c1ccncc1 | / | 13µM | . | . | . | .
COc1ccc(-c2csc(Nc3cccnc3)n2)cc1 | . | . | ? | 28µM | . | .
CN(C)c1ccc(C(c2nnnn2CCOC(=O)Nc2ccc(Cl)cc2)N2CCOCC2)cc1 (stereo not given) | . | . | . | 25.1µM | . | .
COc1cc(/C=C(\C#N)C(=O)NC2CCCCC2C)ccc1OS(=O)(=O)c1ccc(C)cc1 (stereo not given) | .[10 µM] | ? | ? | 8.91µM | ? | ?
CC(=O)Nc1sc(C)c(C)c1C(=O)OC(C)C | .[0.074 µM] | . | . | 22.4µM | . | .
CNC(=O)/C(C#N)=C/c1c(N(Cc2ccccc2)Cc2ccccc2)nc2c(C)cccn2c1=O | .[10 µM] | . | ? | . | ? | ?
COc1ccc(-c2nc(CNC(=O)NC3CCCCC3)c(C)o2)cc1 | / | / | . | / | / | /
CCOC(=O)CSc1nc2c([nH]c3ccccc32)c(=O)n1-c1ccc(OC)cc1 | / | / | . | / | / | /
CCN(Cc1ccccc1)C(=O)Cn1c(=O)cc(C)c2c(C)nn(-c3cccc(F)c3)c21 | / | / | . | / | / | /
Oc1cccc2ccc(/C=C/c3c(F)cccc3Cl)nc12 | . | / | ? | . | 28µM | ?
SMILES | HTT ATP protect | HPGD block | Lamin A splicing | ALDH1A1 block | KDM4E inh | HTT aggregate
CCc1ccc(NC(=O)c2cnc(N3CCN(c4ccccn4)CC3)c3ccccc23)cc1 | . | / | / | ? | ? | .
O=C1CC(N2CCC(c3nc4ccccc4[nH]3)CC2)C(=O)N1c1ccccc1F (stereo not given) | . | / | . | 10µM | . | .
O=C(c1cc(-c2cccs2)nc2ccccc12)N1CCN(S(=O)(=O)c2cccc(F)c2)CC1 | . | ? | . | ? | ? | 0.63µM
CC1(OC(=O)CCc2ccccc2)C(=O)C=C2C=C(c3ccc(C#N)cc3)N(Cc3ccco3)C=C2C1=O (stereo not given) | .[10 µM] | . | ? | ? | ? | .[9.22 µM]
CCn1c(C)cc(/C=C2/NC(=O)N(c3ccccc3)C2=O)c1C | . | / | ? | 12.6µM | 25.1µM | ?
COc1ccc(N2C(=O)CC(NCCNc3ccc([N+](=O)[O-])cn3)C2=O)cc1 (stereo not given) | / | . | ? | 1.8µM | . | .
CCN(CC)CC(=O)Nc1scc2c1c(=O)oc1ccccc12 | .[10 µM] | / | / | / | . | .[9.22 µM]
CC(=O)Nc1ccc(S(=O)(=O)N2CCN(S(=O)(=O)N3CCCCC3)CC2)cc1 | . | / | / | . | . | .
Cc1ccc(C(=O)c2cnc3ccccc3c2-c2ccccc2)cc1 | . | . | . | 13µM | . | ?
O=C(NCC1CCCO1)/C(=C/c1cn(-c2ccccc2)nc1-c1cccnc1)NC(=O)c1ccccc1 (stereo not given) | . | / | . | 0.56µM | . | .
CCOC(=O)c1c(-c2ccc(C)o2)csc1NC(=S)NC(=O)N(C)C | . | . | ? | ? | . | .
CC1=NN(C(=O)c2csc(C(C)C)c2)C(O)(C(F)(F)F)C1 (stereo not given) | .[10 µM] | . | . | . | ? | .
NC1=C(O)C(=O)C(c2ccccc2)O1 (stereo not given) | .[10 µM] | / | / | / | 15.8µM | .[9.22 µM]
O=C(/C=C/c1ccccc1)NC(=S)Nc1ccc(N2CCOCC2)cc1 | . | . | . | ? | . | .
CC(Oc1ccccc1)C(=O)Nc1ccccc1O (stereo not given) | . | 7.1µM | . | . | . | .
Nc1nc(SC2c3cccc4cccc(c34)C2NS(=O)(=O)c2ccccc2)n[nH]1 (stereo not given) | .[10 µM] | . | . | 14.1µM | . | .
Cc1cccc(Nc2nc(N)nc(CN3CCN(Cc4ccc5c(c4)OCO5)CC3)n2)c1 | .[0.074 µM] | . | ? | 14µM | . | .
O=C(Nc1ccncc1)c1ccc2c(c1)C(=O)N(CC1CCCO1)C2=O (stereo not given) | / | . | . | 5.6µM | . | .
O=C1CN(C(=O)COc2ccccc2F)c2ccccc2N1 | ? | . | . | 17.8µM | . | .
CCN(CC)Cc1nc2c(c(=O)[nH]1)C1(CCCCC1)Cc1ccccc1-2 | .[10 µM] | . | . | 25µM | . | .
COc1ccccc1Cc1nc2ccccc2nc1SCC(=O)NCc1ccc(C)cc1 | / | / | . | / | / | /
COc1ccc(NS(=O)(=O)c2ccc3c(c2)Cc2ccccc2-3)cn1 | . | . | ? | . | . | 11µM
Cc1ccccc1CSc1nnc(C)c(=O)[nH]1 | . | ? | . | ? | . | .
CC(C)(C)OC(=O)N/N=C/c1ccc(N2CCOCC2)s1 | .[10 µM] | . | ? | . | ? | .
Cc1ccc(C2=NNC(c3ccc(Cl)cc3)=Nc3ccccc32)o1 | .[10 µM] | . | . | . | . | .
Cc1nn(Cc2ccccc2)c(N)c1-c1ccccc1 | . | . | . | . | . | .[9.22 µM]
O=c1cc(CSc2nnc(COc3ccccc3Cl)o2)nc2sccn12 | . | 18µM | . | ? | . | .
Cc1ccc(C(C)C)c(OC(C)C(=O)NCC2(N(C)C)CCCCC2)c1 (stereo not given) | / | / | . | / | / | /
CCC(=O)c1ccc(OCC(O)Cn2c(C)nc3ccccc32)cc1 (stereo not given) | .[10 µM] | . | ? | . | . | 11.2µM
Cn1c(NNC(=O)C2CCCCC2)cc(=O)n(C)c1=O | . | / | . | . | . | .

Compound activity (PubChem BioAssay)
